Results filed as inconclusive are left out. Entries that show only a call come without a potency. Calls of active or inactive are those of the source. Calls come from the whole dose curve; as a rule, active = well fitted inhibition curve with a large enough effect; inconclusive = small, poorly fitted or top-dose-only effect; inactive = flat fitted curve, though single readings scatter.
Potency is the fitted concentration of half-maximal effect.

This assay can be described thus: BET inhibitor-based combinations targeting novel dependencies in MECOM-rearranged (r) AML: AML-194 cell line (AID 2202237; note: nearly all actives have a fitted effect of over 40% in size). The following applies: AML-194 (MECOM-r AML) viability, CellTiter-Glo, 48 h; series mostly up to 46 µM. The source says: Ecotropic viral insertion site 1 (EVI1) is located on chromosome 3q26.2 as part of the MECOM (MDS and EVI1 complex) locus. Under normal hematopoiesis, EVI1 is a regulator of hematopoietic stem cell maintenance and self-renewal and EVI1 levels decrease as the cells differentiate. In approximately 5-10% of de novo acute myeloid leukemia (AML) EVI1 is aberrantly expressed, including Chromosomal inv(3)(q21;q26.2) or t(3;3)(q21;q26.2) alterations (MECOM-r) that account for about 50% of AML with EVI1 overexpression 31. AMLs with high levels of EVI1 have a poor prognosis and an overall survival time averaging between 10-14 months. EVI1 overexpression confers resistance in leukemia cells, highlighting the need to develop new targeted therapies for EVI1 overexpressing AMLs.
Here, we performed an unbiased chemical drug screening by evaluating the single agent activity of a collection of 2,480 oncology-focused, approved and investigational drugs (NCATS Mechanism Interrogation Plates, MIPE v5.0) against a panel of seven AML cell lines. These included four MECOM-r cell-lines (AML-191, AML-194, UCSD-AML1 and HNT-34) and three non-MECOM-r AMLs (MV4-11, OCI-AML3 and SET-2). Exploiting the mechanistic redundancy built in the library, we identified target-level sensitivities in MECOM-r AML cells and relative activity as compared to other AML subtypes.
A collection of 2480 mechanistically annotated dugs (MIPE v5.0) was used to screen four 3q26.2 rearranged AML cell lines and three non-3q26.2 rearranged AML cell lines. This library purposely exploits redundancy by including multiple inhibitors of key onco-targets, while simultaneously encompassing mechanistic diversity, targeting more than 800 distinct mechanisms of action. Briefly, cells were seeded in 5 uL of growth media using a Multidrop Combi dispenser into 1536 well white polystyrene tissue culture treated plates (Corning) at a density of 500cells/well. For each cell-line, for each of the 2480 drugs in MIPE v5.0 library, an 11-point dose curve was generated via a 1536 pin-tool. Plates were incubated for 48 hr at standard incubator conditions, covered by a stainless steel gasketed lid to prevent evaporation. Cell viability was determined by luminescence based, Cell Titer Glo assay (Promega). In detail, 3 uL of Cell Titer Glo were added to each well and plates were incubated at room temperature for 15 min with a stainless-steel lid in place. Luminescence readings were taken using a Viewlux (PerkinElmer) with a 2 s exposure time per plate. Compound dose-response curves were normalized to DMSO and empty well controls on each plate. Quantitative drug activity data from dose-response curves was determined utilizing area Under the Curve (AUC) and Z-transformed AUC (Z-AUC, a mean-centering transformation applied to each individual cell-line screened).
Turning to `CC(C)CC(N(C)C)C1(c2ccc(Cl)cc2)CCC1` (stereo not given), the Potency entry was “inactive”.
Turning to `C#CC1(O)CCC2C3CCC4=CC(=O)CCC4(C)C3CCC21C` (stereo not given), the Potency result was “inactive”.
As for `CCOC(=O)Nc1ccc(NCc2ccc(F)cc2)cc1N`, the entry is “inactive”; as for `CCNC(=O)CC1N=C(c2ccc(Cl)cc2)c2cc(OC)ccc2-n2c(C)nnc21` (stereo not given), “inactive”.
In the case of `CN(C)[C@@H]1C(=O)C(C(N)=O)=C(O)[C@@]2(O)C(=O)C3=C(O)c4c(O)cccc4[C@@](C)(O)[C@H]3C[C@@H]12`, the Potency entry is “inactive”.
The entry for `Clc1ccccc1C(c1ccccc1)(c1ccccc1)n1cccn1` is “inactive”.
As for `Fc1ccc(C(OCCN2CCN(CCCc3ccccc3)CC2)c2ccc(F)cc2)cc1`, the figure is 23500 nM (active); as for `N=c1c2c(-c3ccccc3)c(-c3ccccc3)n(Cc3ccccc3)c2ncn1C1CCC(O)CC1` (stereo not given), 4680 nM (active).
As to `CN1C(=O)COc2c(C(=O)NC3CN4CCC3CC4)cc(Cl)cc21` (stereo not given), the Potency entry is “inactive”.
With `CNC(=O)c1ccc(N2C(=S)N(c3ccc(C#N)c(C(F)(F)F)c3)C(=O)C23CCC3)cc1F`, the Potency result is “inactive”.
The figure for `C/C(=C\c1csc(C)n1)[C@@H]1C[C@@H]2O[C@]2(C)CCC[C@H](C)[C@H](O)[C@@H](C)C(=O)C(C)(C)[C@@H](O)CC(=O)O1` is 11.8 nM (active).
As for `O=C(N[C@H]1CN2CCC1CC2)c1ccc(Cl)cc1`, the entry is “inactive”; as for `CCc1c(C(=O)C(N)=O)c2c(OCC(=O)O)cccc2n1Cc1ccccc1`, “inactive”; as for `C[C@]12CC[C@H]3[C@@H](CC[C@@]45O[C@@H]4C(O)=C(C#N)C[C@]35C)[C@@H]1CC[C@@H]2O`, “inactive”.
As for `CO[C@H]1CCC(O[C@H]2C[C@H]([C@]3(C)CC[C@]4(C[C@H](O)[C@@H](C)[C@@H]([C@@H](C)/C=C(\C)C(=O)[C@H](C)C[C@H](C)C(=O)O)O4)O3)O[C@]3(O[C@@H]([C@H]4O[C@@](O)(CO)[C@H](C)C[C@@H]4C)C[C@@H]3C)[C@@H]2C)O[C@@H]1C` (stereo not given in full), the figure is 263 nM (active); as for `CC1=C(O)C(=O)C=C2C1=CC=C1[C@@]2(C)CC[C@@]2(C)[C@@H]3C[C@](C)(C(=O)O)CC[C@]3(C)CC[C@]12C`, 1180 nM (active); as for `C[C@](O)(COc1ccc(C#N)cc1)C(=O)Nc1ccc(C#N)c(C(F)(F)F)c1`, “inactive”.
As for `CCN1C[C@]2(OC(=O)c3ccccc3NC(C)=O)CC[C@H](OC)[C@@]34[C@H]5CC6[C@@H](OC)C[C@](O)(C(C[C@@H]23)[C@@H]14)[C@@]5(O)[C@@H]6OC`, the Potency result is “inactive”.
With `CC(C)C[C@H](CN)CC(=O)O`, the Potency result was “inactive”.
In the case of `C=C[C@H]1CN2CCC1C[C@@H]2[C@@H](O)c1ccnc2ccccc12` (stereo not given in full), the Potency entry was “inactive”.
The entry for `Cc1cccc(C)c1NC(=O)CN1CCCC1=O` is “inactive”.
The figure for `C[C@@H]1CN(Cc2ccc(F)cc2)CCN1C(=O)COc1ccc(Cl)cc1NC(N)=O` is 18600 nM (active).
`C[C@H]1CCC/C=C/C2C[C@H](O)C[C@H]2[C@H](O)/C=C/C(=O)O1` (stereo not given in full): the Potency was 372 nM (active).
The entry for `CC(O)(CS(=O)(=O)c1ccc(F)cc1)C(=O)Nc1ccc(C#N)c(C(F)(F)F)c1` (stereo not given) is “inactive”; for `CCOP(=O)(OCC)C(C)NC(=O)N(CCCl)N=O` (stereo not given) it is “inactive”.
The entry for `COC1(CS(=O)c2ccccc2)CCN(CCc2c[nH]c3ccc(F)cc23)CC1` (stereo not given) is “inactive”.
The figure for `COc1ccc(C(=O)c2c(C)n(CCN3CCOCC3)c3cc(I)ccc23)cc1` is 9340 nM (active).
Turning to `O=C(O)C(=O)c1cn(Cc2ccccc2)c2ccc(-c3ccc(OC(F)(F)F)cc3)cc12`, the Potency entry was “inactive”.
As for `CCCCCCC(C)(C)c1cc(O)c2c(c1)OC(C)(C)C1CC=C(CO)C[C@H]21` (stereo not given in full), the figure is 23500 nM (active).
As for `CC1=C2C[C@H]3[C@@H](CC=C4C[C@@H](O)CC[C@@]43C)[C@@H]2CC[C@]12O[C@@H]1C[C@H](C)CN[C@H]1[C@H]2C`, the entry is “inactive”; as for `C/C=C(\C)C(=O)N[C@@H](c1ccccc1)[C@@H](O)C(=O)O[C@H]1C[C@@]2(O)[C@@H](OC(=O)c3ccccc3)[C@@H]3[C@]4(OC(C)=O)CO[C@@H]4C[C@H](O)[C@@]3(C)C(=O)[C@H](OC(C)=O)C(=C1C)C2(C)C`, 74.2 nM (active).
The figure for `COC[C@H]1OC(=O)c2coc3c2[C@@]1(C)C1=C(C3=O)[C@@H]2CC[C@H](O)[C@@]2(C)C[C@H]1OC(C)=O` is 8330 nM (active); for `CCN(CC)C(=O)c1ccc(C2=CC3(CCNCC3)Oc3cccc(O)c32)cc1` it is “inactive”; for `CN[C@@H]1C[C@H]2O[C@@](C)([C@@H]1OC)n1c3ccccc3c3c4c(c5c6ccccc6n2c5c31)C(=O)NC4` it is 33.2 nM (active).
In the case of `Cc1cc(SCc2sc(-c3ccc(C(F)(F)F)c(F)c3)nc2C)ccc1OCC(=O)O`, the Potency result is “inactive”.
As for `CC(C)(NC(=O)O[C@@H]1CN2CCC1CC2)c1csc(-c2ccc(F)cc2)n1`, the entry is “inactive”; as for `CCCCCC[C@H]1C(=O)O[C@H](C)[C@H](NC(=O)c2cccc(NC=O)c2O)C(=O)O[C@@H](C)[C@@H]1OC(=O)CC(C)C`, “inactive”.
Consider `CC(C)(O)/C=C\C(=O)[C@](C)(O)[C@H]1[C@H](O)C[C@]2(C)[C@@H]3CC=C4[C@@H](C=C(O)C(=O)C4(C)C)[C@]3(C)C(=O)C[C@@]12C`, for which the Potency was 417 nM (active).
As for `CCN1CCN(C(=O)Cc2ccc(Nc3ncc(F)c(Nc4ccc(C(=O)Nc5ccccc5Cl)cc4)n3)cc2)CC1`, the figure is 7420 nM (active); as for `CN[C@@H]1Cc2cccc3[nH]c(=O)n(c23)C1`, “inactive”.
